# An excerpt weighted towards active compounds, which were near 4.2% of everything screened.
# OTUD3 inh = human OTUD3 deubiquitinase inhibition | hit rate 0.7% among 47,000 | inhibition, % at 25 µM | purified OTUD3, Ub-rhodamine fluorescence, 2 h | Q5T2D3
# USP10 block = inhibitors of human USP10 deubiquitinase; purified USP10, Ub-rhodamine fluorescence, 60 min; Q14694; inhibition, % at 20 µM; hit rate 1.1% among 47,000
# Target sequence (Q14694 whole entry, looked up): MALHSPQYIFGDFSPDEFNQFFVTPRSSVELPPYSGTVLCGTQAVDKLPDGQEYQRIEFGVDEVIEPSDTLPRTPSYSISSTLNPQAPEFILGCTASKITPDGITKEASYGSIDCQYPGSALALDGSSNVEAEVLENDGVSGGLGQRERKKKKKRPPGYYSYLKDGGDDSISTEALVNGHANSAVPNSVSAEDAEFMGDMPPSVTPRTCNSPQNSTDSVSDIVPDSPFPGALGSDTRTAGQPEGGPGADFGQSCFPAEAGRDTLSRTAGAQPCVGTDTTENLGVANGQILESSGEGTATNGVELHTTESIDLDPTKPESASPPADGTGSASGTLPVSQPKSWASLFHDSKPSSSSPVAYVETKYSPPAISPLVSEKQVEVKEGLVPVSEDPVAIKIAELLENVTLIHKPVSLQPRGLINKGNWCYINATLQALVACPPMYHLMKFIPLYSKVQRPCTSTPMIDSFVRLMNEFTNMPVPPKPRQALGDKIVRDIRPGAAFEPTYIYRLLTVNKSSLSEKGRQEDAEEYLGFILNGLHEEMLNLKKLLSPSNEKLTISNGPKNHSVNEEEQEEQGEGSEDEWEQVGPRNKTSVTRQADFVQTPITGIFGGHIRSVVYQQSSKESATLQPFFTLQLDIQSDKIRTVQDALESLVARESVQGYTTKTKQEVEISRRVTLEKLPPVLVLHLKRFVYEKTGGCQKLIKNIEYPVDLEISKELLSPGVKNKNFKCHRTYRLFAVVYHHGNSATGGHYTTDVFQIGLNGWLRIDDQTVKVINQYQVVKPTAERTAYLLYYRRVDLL
# USP7 inh = human USP7 deubiquitinase inhibition | Q93009 | purified USP7, Ub-rhodamine cleavage fluorescence | inhibition, % at 20 µM | hit rate 0.3% among 47,000
# UCHL1 inh = inhibitors of human UCHL1 deubiquitinase; AID 1645859; hit rate 0.2% among 47,000; inhibition, % at 20 µM; purified UCHL1, Ub-rhodamine cleavage fluorescence
# USP28 block = inhibitors of human USP28 deubiquitinase; purified USP28, Ub-rhodamine cleavage fluorescence, 30 min; AID 1645857; inhibition, % at 25 µM; hit rate 3% among 47,000; Q96RU2
# An asterisk follows results filed as active; x = not tested or not shown. Rule as the data show it: active = inhibition above about 30%; inactive = the rest.
SMILES,OTUD3 inh,USP10 block,USP7 inh,UCHL1 inh,USP28 block
Cn1c(=O)/c(=C/c2ccccc2)[nH]c(=O)/c1=C/c1ccccc1,4,11,-4,1,7
CC(C)(C)c1cc(CCC(=O)Nc2c3c(nc4c2CCC4)CCCC3)cc(C(C)(C)C)c1O,26,-8,5,3,34*
CCc1nc(-c2cccc(NC(=O)c3ccc(C#N)cc3F)c2)no1,11,2,1,3,51*
CCN1CCc2c(sc(NC(=O)CSc3ccc(Cl)cc3)c2C(N)=O)C1,-3,-7,-23,-19,15
O=S(=O)(c1ccc(-c2ccc(Cl)cc2Cl)cc1)C1CCNCC1,9,-1,-4,2,44*
O=[N+]([O-])c1ccc(N2CCc3nc(-c4ccccn4)ncc3C2)cc1,-6,6,5,4,8
O=C(CNc1ccc(F)c(Cl)c1)Nc1ccc2c(c1)OCCO2,6,9,-12,5,64*
Cc1cc(Cl)ccc1OCCCC(=O)NCc1ccc(F)cc1,9,5,-21,2,7
Cc1cc(C(=O)N2CCC3(COCc4cnc(-c5ccccc5)nc43)C2)no1 (stereo not given),2,-2,-7,-4,-6
Cc1c2c(nc3cc4c(cc13)OCO4)-c1ccccc1OC2c1ccccc1 (stereo not given),-78,-4,x,1,-62
Cc1ccc([C@@H]2c3c(C)nn(-c4ccc(C)cc4)c3NC(=O)[C@H]2NC(=O)c2ccccc2)cc1,-11,2,0,5,23
C[C@@H](NC(=O)c1ccc2c(c1)OCO2)c1nc2cc(-c3ccccc3F)ncn2n1,11,1,1,0,14
CNc1nc(C2CCCCN2C(=O)c2cccc3cccnc23)nc2c1CCN(C(C)=O)C2 (stereo not given),8,2,1,2,7
COc1ccc(-n2c(SCC(=O)Nc3cc(Cl)ccc3C(=O)O)nc3ccccc3c2=O)cc1Cl,0,59*,35*,10,x
N=C1/C(=C/c2cn(Cc3ccccc3F)c3ccccc23)C(=O)N=C2SC(C(F)(F)F)=NN12,-123,51*,41*,6,-85
Cc1ccc(/C=C/C(=O)Nc2ccc3c(c2)OCCO3)cc1,-8,10,1,0,80*
O=C(Nc1cccc(Cl)c1)c1cc(-c2cccnc2)n[nH]1,1,47*,8,5,55*
O=C(COC(=O)c1ccccc1F)Nc1ccc2[nH]c(=O)[nH]c2c1,0,15,8,-4,37*
CC(=O)Nc1ccc(S(=O)(=O)NCc2ccc(C(=O)NCCc3ccc(Cl)cc3)cc2)cc1,6,17,8,6,92*
CCOC(=O)C1CCCN(Cc2cc(=O)oc3cc(C)c(C(C)C)cc23)C1 (stereo not given),0,4,6,2,0
N#Cc1cccc(NC(=O)Nc2cccn(Cc3ccccc3F)c2=O)c1,84*,71*,-63,35*,82*
O=C(Cc1ccc(F)cc1)Nc1ccc(N2CCOCC2)cc1,-6,-3,x,-5,-10
COc1ccc(NC(=O)Cn2c(=O)n(C3CCCCC3)c(=O)c3ccccc32)cc1,12,6,0,2,12
Cc1ccc(Cn2nnc3c(=O)[nH]c(C4CCN(S(=O)(=O)c5ccc(S(=O)(=O)NC6CCCCC6)cc5)CC4)nc32)cc1,-7,24,10,4,22
O=C(CC(NCc1ccco1)C(=O)O)Nc1cccc(Cl)c1Cl (stereo not given),6,0,5,2,5
SMILES,OTUD3 inh,USP10 block,USP7 inh,UCHL1 inh,USP28 block
CCc1ccc(S(=O)(=O)Nc2ccc(-c3nnc(-c4ccccc4)o3)cc2)cc1,11,47*,18,9,33*
O=C(CN1C(=O)c2cccc3cccc1c23)NCCSCc1ccc(Cl)c(Cl)c1,8,40*,1,-4,-2
Cc1ccc(NC(=O)c2ccc3c(=O)n4c(nc3c2)CCCCC4)cc1S(=O)(=O)N1CCOCC1,4,2,4,7,x
N#Cc1ccc(NC(=O)Nc2cccn(Cc3ccccc3Br)c2=O)cc1,45*,51*,-49,24,63*
CCc1ccc(NS(=O)(=O)c2ccc(-c3cnc(C)o3)cc2)cc1,3,2,8,7,9
Cc1cc(O)c2c(=O)c3c(O)cccc3oc2c1O,11,5,-90,6,6
Cc1ccc(Cl)cc1NC(=O)Cn1c(=O)n(CCC(=O)NCc2ccco2)c(=O)c2ccccc21,15,56*,-10,5,15
COc1cc2c(cc1OC)-c1cc(NCC(C)C)nc(=O)n1CC2,2,-5,-7,-11,x
Cc1ccc(-c2cc3nccc(C4CCCNC4)n3n2)cc1 (stereo not given),-1,2,-26,-1,40*
Cc1cccc(-n2c(=O)[nH]c3c(C(N)=O)nc(-c4ccccn4)nc32)c1,7,-7,-2,-4,14
C[C@H](NC(=O)Cc1ccccc1F)c1nc2cc(-c3ccccc3F)ncn2n1,36*,40*,6,2,37*
O=C(COC(=O)c1ccc(F)cc1)Nc1ccc2[nH]c(=O)[nH]c2c1,10,12,12,5,23
CC(C)(C)C(=O)C1C2C(=O)N(c3ccc4c(c3)OCO4)C(=O)C2C2c3ccccc3C=CN12 (stereo not given),55*,21,-27,11,64*
CCOc1ccc(NC(=O)CCn2c(-c3ccc(OC)cc3)cc(C(C)=O)c2C)cc1,13,4,5,0,20
CCOc1cc(N2CCOCC2)c(OCC)cc1NC(=O)c1cc(-c2ccncc2)nc2ccccc12,12,-6,6,3,9
O=C(c1cc(-c2ccccc2)nn1-c1ccccc1)N1CCN(C(=O)C2CCCO2)CC1 (stereo not given),5,-2,1,4,14
O=C(CSc1ncn(-c2ccccc2)n1)Nc1ccc(Cc2ccncc2)cc1,15,15,11,4,46*
O=C(C1CN(Cc2ccccn2)Cc2ccnn2C1)N1CCOCC1 (stereo not given),-7,-1,1,-1,-13
c1ccc(CNc2nn3c(-c4cccnc4)cnc3s2)cc1,2,8,0,1,10
N[C@@H](Cc1ccccc1)C(=O)N1CCC2(CC1)CN(C(=O)c1ccc(Cl)cc1)CCO2,21,1,1,1,45*
CC(=O)O[C@@H](C/C=C(\C)C(=O)O)[C@@H](C)[C@H]1C[C@H](OC(C)=O)[C@@]2(C)C3=CC[C@H]4C(C)(C)[C@H](OC(C)=O)CC[C@]4(C)C3=CC[C@]12C,92*,95*,93*,57*,100*
